Common to all, as to experiment: NCI-60 one-dose screen, 48 h (100 = growth as untreated, 0 = no growth, -100 = all killed)
Common to all, as to details: 10 µM unless noted

Test [1] relates to HCT-15 colon.
Test [2] deals with HT29 colon.
In test [3] the test system is SNB-75 CNS.
For test [4], the system named is SNB-19 CNS.
The subject of test [5] is U251 CNS.
The test system of test [6] is PC-3 prostate.
Test [7] deals with SK-MEL-5 melanoma.
For test [8], the system named is UACC-62 melanoma.
Test [9] concerns LOX IMVI melanoma.
Test [10] concerns SK-MEL-28 melanoma.

The panel holds about 83,000 compounds, 20% with a hit somewhere; the sample as a whole holds those more often.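 Assay: single dose, 48 h. Readout: percent growth (0 = no net growth; negative = cell death). Active: <10.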 Unmarked numbers belong to inactive results. Activity calls are given as the source filed them.

On to `COc1cc2[nH]c(C(=O)c3cc(OC)c(OC)c(OC)c3)c(N)c2cc1C#CC1CC1`, for which the growth in test [1] is 23.1%; in test [2] it was 5.53% (active); in test [3], -4.88% (active); in test [4], 45.1%; in test [5], 45%; in test [6], 16.7%. For the same compound, the growth in test [7] is 18.4%; in test [8] it was 34.4%; in test [9], 36.1%; in test [10], 35.2%.

Turning to `COc1cc2[nH]c(C(=O)c3cc(OC)c(OC)c(OC)c3)c(N)c2cc1C#CCO`, the growth in test [1] is 19.6%; in test [2] it was 1.02% (active); in test [3], 8.88% (active); in test [4], 26.3%; in test [5], 22.8%; in test [6], 10.6%. In addition, the growth in test [7] was -0.319% (active); in [8], 31.2%; in test [9], 39.4%; in [10] it was 14.3%.

Turning to `CN1CCN(c2nc(-c3cccc4ccccc34)nc3sc4c(c23)CCCCCC4)CC1`, the growth was 91.8% in test [1]; 71.2% in test [2]; 49.1% in test [3]; 91.5% in test [4]; 66.4% in [5]; 56.7% in test [6]. Besides, the growth in [7] was 85.3%; in test [8] it was 87.6%; in test [9], 95.1%; in test [10], 98.1%.

Take `Oc1ccc(CCC2CCCC(CCc3ccc(OCCF)cc3)N2)cc1` (stereo unspecified): the growth in test [1] is 88.1%; in test [2], 87.2%; in [3] it was 78.7%; in test [4], 101%; in test [5] it was 85.8%; in test [6] it was 87.8%. Also, the growth in test [7] is 90%.

Take `Cc1cc(Nc2ccc(F)cc2)nc(N2CCN(c3ccnc4cc(Cl)ccc34)CC2)n1`: the growth in [1] was 9.8% (active); in [2], 1.42% (active); in test [3], 14.6%; in test [4], 43.9%; in test [5], 26.4%; in test [6], 11.1%. Further, the growth in test [7] was 14.1%; in [8], 21.5%; in test [9], 13.1%; in [10], 16.7%.

On to `COC(=O)C(N)CSC(c1ccccc1)(c1ccccc1)c1ccccc1` (stereo unspecified), for which the growth is 28% in [1]; 1.58% (active) in test [2]; 31.4% in [3]; 63.7% in [4]; 23.3% in [5]; 25.1% in [6]. The growth is 23.9% in test [7], 54.3% in test [8], 35.2% in [9] and 49.5% in [10].

For the compound `COc1ccc(C(=O)c2cc(OC)c(OC)c(OC)c2)cc1/C=C/C(=O)c1cc(OC)c(OC)c(OC)c1`, the growth was 64.7% in test [1]; 82.7% in [2]; 65.4% in test [3]; 92.7% in test [4]; 86.4% in test [5]; 86.5% in [6]. In addition, the growth was 86.6% in test [7], 70.6% in test [8], 79% in test [9] and 91.3% in test [10].

With `Cc1cc(C=O)c(C)c2c1[nH]c1ccccc12`, the growth in test [1] is 99.8%; in test [2] it was 93.2%; in [3] it was 78.7%; in test [4], 94.6%; in test [5] it was 94.1%; in test [6], 92.5%. Also, the growth in [7] was 112%; in [8] it was 57.3%; in test [9], 81.5%; in test [10], 110%.

On to `O=C1CCN2C(=O)Nc3ccccc3C2C1` (stereo unspecified), for which the growth was 99% in test [1]; 104% in test [2]; 83.4% in test [3]; 92% in test [4]; 104% in test [5]; 95.2% in test [6]. Besides, the growth in [7] was 103%.

`Cc1ccc(-c2ccc(Nc3ccccc3)nn2)cc1S(N)(=O)=O`: the growth in test [1] was 65.9%; in test [2], 70.9%; in test [3], 87.1%; in test [4] it was 106%; in test [5], 93.7%; in test [6], 93.8%. Further, the growth in [7] was 89.3%; in test [8] it was 89%; in [9] it was 73.7%; in test [10] it was 89.1%.

On to `COc1ccc(C2NC(=O)Nc3ccccc32)c(OC)c1` (stereo unspecified), for which the growth in [1] was 100%; in test [2] it was 108%; in test [3], 68.7%; in test [4] it was 99.1%; in [5], 99.7%; in [6], 82.2%. The growth in test [7] is 96%.

On to `Cc1nn2c(-c3nc4cc(Cl)c(Cl)cc4[nH]3)c(-c3ccc(F)cc3)nc2s1`, for which the growth in test [1] was 76.8%; in [2], 20%; in test [3], -43.7% (active); in test [4] it was 25.7%; in [5], 10.6%; in test [6], 24.6%. The growth was 31.9% in test [7], 15.9% in [8], 19.5% in [9] and 22.9% in test [10].

As for `C/C(=N/NC(N)=S)C(=O)O`, the growth was 82.9% in test [1]; 56.5% in test [2]; 95.3% in test [3]; 98.4% in test [4]; 73.9% in test [5]; 72.8% in test [6]. For the same compound, the growth in [7] was 102%; in [8], 99.9%; in test [9], 74.9%; in test [10], 103%.

Turning to `COC(=O)[C@@H]1[C@H]2C[C@H]3c4[nH]c5cc(OC)ccc5c4CCN3C[C@@H]2C[C@H](OC(=O)/C=C/c2ccnc(OC)c2)[C@H]1OC`, the growth was 71.1% in test [1]; 75.6% in [2]; 53.5% in test [3]; 86.7% in test [4]; 78% in test [5]; 76% in [6]. For the same compound, the growth in [7] was 94.8%; in test [8] it was 86.7%; in [9], 86.5%; in [10], 99.2%.

The values are drawn from PubChem BioAssay (NCI).
